Source: PubChem (National Center for Advancing Translational Sciences (NCATS))
Hits are enriched below; roughly 6.2% of the tested compounds scored in any of these assays.
LASV entry inh: qHTS for Inhibitors of binding or entry into cells for Lassa Virus. Lassa virus pseudotype entry inhibition, cell reporter. Potency, µM (series often up to 37.9 µM), without a hit: at the highest dose activity change, negative = inhibition, most hits filed as inhibitors. 300,000 tested, 1.2% active; calls by dose curve; tested in HEK293 cells; note: potency is the fitted concentration of half-maximal effect; nearly all actives have a fitted effect of over 50% in size
MARV entry inh: qHTS for inhibitors of binding or entry into cells for Marburg Virus; 300,000 tested, 1.8% active; Marburg virus pseudotyped entry inhibition, cell reporter; Potency, µM (titrated, usually from 37.8 µM), for inactives: at the highest dose activity change, negative = inhibition, most hits filed as inhibitors; calls by dose curve; tested in HEK293 cells; note: potency is the fitted concentration of half-maximal effect
FMDV antiviral: High Throughput Screening for Foot and Mouth Disease Virus Antivirals; FMDV antiviral cell-based qHTS; Potency, µM (doses to about 57.9 µM), for the others: at the highest dose activity change, negative = inhibition, hits mostly inhibitors; 410,000 tested, 1.2% active; AID 1159524, 2015; calls by dose curve; tested in HEK293T cells; note: read-out not given here; potency is the fitted concentration of half-maximal effect; nearly all actives have a fitted effect of over 45% in size
HCMV antiviral: qHTS Assay for inhibitors of the human cytomegalovirus (HCMV). HFF cells, HCMV-luciferase reporter, 72 h; active compounds read low. activity change, negative = inhibition, % at 57.5 µM. 410,000 tested, 4.5% active. AID 1259415, 2018; in the data active = activity change below about -60%; inconclusive = no clear call, values can overlap the other calls; inactive = above about -39%
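After 16 h attachment at 37C, HFF cells received test compound and HCMV-luciferase (1 PFU/cell); reporter luminescence read 72 h later, data normalized against buffer-only and known inhibitor Salinomycin.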
* hit, by the source's call; ? = inconclusive; . = no result given; + = active, no number; [ ] = remark or other dose. % is set by controls: 0 for no effect and ±100 for the full control effect.

SMILES	LASV entry inh	MARV entry inh	FMDV antiviral	HCMV antiviral
COc1cccc(OC)c1C(=O)Oc1ccc2c(c1)O/C(=C\c1ccncc1)C2=O	5%	7.1µM*	?	-75*
COc1ccccc1CC(=O)Nc1cccc(S(=O)(=O)N2CCOCC2)c1	-8%	9%	-1%	1
CCOc1cc(CNCCc2ccc(S(N)(=O)=O)cc2)ccc1OCc1ccc(Cl)cc1	?	?	?	-103*
Cc1cc(C)nc(SC(C(=O)O)c2ccccc2)n1 (stereo not given)	18%	18%	2%	1
CC(C)(C)c1cc(Cl)ccc1OCCOCCN1CCCC1	?	8.9µM*	0%	-10
O=C1C2C3C=CC(CC3)C2C(=O)N1c1ccccc1F (stereo not given)	-4%[46.1 µM]	2%[46.1 µM]	-14%	-63*
CCOC(=O)C1CCCN(c2ncnc3c2cnn3-c2cccc(C)c2)C1 (stereo not given)	-1%	27%	?	3
Cc1cc(C)n(CCc2nc(-c3ccco3)cs2)n1	-11%	12%	1%	-105*
Cc1ncc2c(c1CNC(=O)c1cncs1)CCN(C(=O)c1ccc(C(C)(C)C)cc1)C2	.	.	3%	.
C=C1CCC[C@]2(C)C[C@H]3OC(=O)C(CNC(C)(CO)CO)[C@H]3CC12 (stereo not given in full)	9%	?	-21%	-86*
Cn1cc([N+](=O)[O-])c(C(=O)Nc2cc(Oc3ccccc3)cc([N+](=O)[O-])c2)n1	?	?	?	-99*
CCOC(=O)/C=C/[C@@H](CCC(=O)OC)NC(=O)C(F)(F)F	.	.	.	-16
COc1ccc(C(=O)NC2CCCCC2)cc1S(=O)(=O)N1CCOCC1	-4%[46.1 µM]	5%[46.1 µM]	5%	30
OCCN1CCOCCOc2ccccc2OCCOCC1	.	.	1%	-16
COc1ccc(N(C(=O)c2ccco2)C(C(=O)NC2CCCCC2)c2ccccc2)cc1 (stereo not given)	?	1%	-1%	-77*
O=S(=O)(NCCSc1nnnn1-c1ccccc1)c1ccc(F)cc1	-23%[46.1 µM]	-17%[46.1 µM]	-6%	-61*
CCOc1ccc(CCNC(=O)c2ccc(-c3nc(CSc4ccccc4)c(C)o3)cc2)cc1	6%[46.1 µM]	.	0%	11
Cc1c(NC(=O)C(C)N2C(=O)C3C4C=CC(C4)C3C2=O)c(=O)n(-c2ccccc2)n1C (stereo not given)	.	5%	0%	-66*
COc1cccc(S(=O)(=O)N2CCN(C(=O)c3ccco3)CC2)c1	-3%[46.1 µM]	?	-21%	-86*
CC(C)N1C(=O)CC[C@@H](S(=O)(=O)c2ccccc2)[C@@H]1/C=C/c1ccccc1	.	.	.	23
O=C(CN1C(=O)c2ccccc2C1=O)Oc1ccc(Cl)cc1	7%[46.1 µM]	-3%[46.1 µM]	-12%	-5
O=S(=O)(NCCSc1nnnn1-c1ccccc1)c1cccs1	2%	?	5%	-81*
COC(=O)c1cccc(C(=O)N2CCc3c(C(=O)OC)c(OCc4ccccn4)cc(=O)n3CC2)c1	.	.	-8%	.
NC(=O)c1ccsc1NC(=O)COC(=O)/C=C/c1ccccc1	8%	-16%[46.1 µM]	?	-21
CCCNC(=O)C1(C)CCCN(C(=O)c2cccnc2Oc2ccccc2)C1 (stereo not given)	.	.	-1%	7
SMILES	LASV entry inh	MARV entry inh	FMDV antiviral	HCMV antiviral
Cc1ccc(C(C)C)cc1OCC(=O)N/N=C/c1ccc2c(c1)OCCO2	1.1µM*	?	?	-20
C=CCNC(=O)C1CC1(c1cccc(C)c1)c1cccc(C)c1 (stereo not given)	4%	-25%[46.1 µM]	3%	0
CCOc1ccc(-n2c(=O)c3sccc3n(CC(=O)Nc3cccc(OC)c3)c2=O)cc1	.	.	-3%	+
O=C(COc1ccc([N+](=O)[O-])cc1)Nc1ccccc1N1CCCC1	.	.	?	-64*
COc1ccc(-c2cn(-c3ccccc3)nc2CO)cc1	-4%[46.1 µM]	?	0%	25
O=C(Nc1ccc2nc(SCC(=O)N3CCc4ccccc43)sc2c1)c1cccc(Cl)c1	-6%[46.1 µM]	24%[46.1 µM]	-11%	37
COC(=O)N1C(=O)[C@@](c2ccccc2)(C2CCCC2)N1C(=O)OC	.	.	20µM*	39
COc1cccc(N(C(=O)c2cccs2)c2nc3ccccc3s2)c1	?	-11%	23%	-101*
CCOC(=O)c1c(-c2ccc([N+](=O)[O-])cc2)[nH]c2ccc(C)cc12	.	.	.	-22
CC(=O)Nc1nonc1-c1nnc(SCC(=O)Nc2ccc(C)cc2C)n1C	14%[46.1 µM]	?	-8%	-11
